Experimental data reported in PubChem BioAssay AID1117359 (Southern Research Institute, 2015).
The campaign covered roughly 1,500 compounds. About 460 (31%) were called active. Only a sample is shown. Potency and affinity values are given separately. A number with no mark means an inactive call.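 How the source made its calls: active means viability at or below 80% at any tested concentration, marking the compound as toxic; inactive means the rest.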

test: THP-1 cell cytotoxicity, dose response, cytotoxicity control for Vif-APOBEC3G degradation inhibitor project, THP-1 cells (AID 1117359); conditions: THP-1 viability, CellTiter-Glo luminescence, 72 h; series mostly up to 40 µM; viability: at the top concentration

| Compound | viability [%] | outcome |
| --- | --- | --- |
| CC(=O)Nc1nnc(-c2c(-c3c(Cl)cccc3Cl)noc2C)o1 | 95.8 |  |
| CC1CCC/C(=C\Nc2ccc(O)cc2)C1=O (stereo not given) | 94.1 |  |
| CCC1CCC2(CC1)NC(=O)N(CC(=O)Nc1ccc(OC)c(Cl)c1)C2=O (stereo not given) | 109 |  |
| C=C(C)C(=O)Nc1cccc(C2=NOC3(C2)C[C@H](C(N)=O)N(C(=O)COc2ccc(Cl)cc2)C3)c1 (stereo not given in full) | 95.8 |  |
| Cc1nc2nc(-c3ccco3)nn2c(C)c1Cl | 101 |  |
| O=S(=O)(O)c1cc(O)c2ccc(Nc3ccccc3)cc2c1 | 100 |  |
| CC(=O)Nc1ccc(N=Nc2ccccc2)cc1 | 88.4 |  |
| CCn1c(SC(C)C(=O)O)nc2sc3c(c2c1=O)CCC3 (stereo not given) | 104 |  |
| COc1ccc(N/N=C(\C#N)C(=N)SCc2ccccc2)cc1 | 105 |  |
| CC(=O)c1ccccc1NC(=O)COC(=O)CN1C(=O)C2CCCCC2C1=O (stereo not given) | 85.4 |  |
| Cc1cc2cc3c(=O)[nH]c(=O)nc-3n(CC(O)C(O)C(O)CO)c2cc1C (stereo not given) | 89.7 |  |
| CN(CCO)CC(O)CN(c1ccccc1)c1ccccc1 (stereo not given) | 103 |  |
| Oc1cc2c(cc1O)[C@H]1c3ccc(O)c(O)c3OC[C@@]1(O)C2 | 103 |  |
| C(=C\c1ccco1)/c1ccc2ccccc2n1 | 89.1 |  |
| O=C(O)c1ccc(-n2cccc2/C=C2/NC(=O)N(c3ccccc3)C2=O)cc1 | 103 |  |
| O=C(O)c1ccc(-n2cccc2/C=C2/NC(=O)N(c3cccc(Cl)c3)C2=O)cc1 | 101 |  |
| COc1ccc(CCN2CC(C(=O)NCC(c3ccccc3)N(C)C)CC2=O)cc1OC (stereo not given) | 113 |  |
| CN1CCN(C(=O)c2ccc(N(C)S(=O)(=O)c3cccs3)cc2)CC1 | 108 |  |
| COC1=CC(=O)C(C2CC(=O)c3c(O)cc(O)cc3O2)=CC1=O (stereo not given) | 93.2 |  |
| Cc1c(O)cc2c(c1O)C(=O)CC(c1ccc(O)cc1)O2 (stereo not given) | 94.6 |  |
| C(=N\Nc1nncn1/N=C/c1ccco1)/c1ccco1 | 90.5 |  |
| Cn1c(=O)c2c(ncn2CC(=O)N/N=C/C=C/c2ccco2)n(C)c1=O | 98.3 |  |
| Cn1c2ccccc2c2ccc3c(c21)C(=O)C=CC3=O | 89.6 |  |

| Compound | viability [%] | outcome |
| --- | --- | --- |
| COc1ccc2[nH]c(C(=O)O)c(CCN3C(=O)c4cccc([N+](=O)[O-])c4C3=O)c2c1 | 89.3 |  |
| COc1ccc(N2CCN(CC(=O)c3c(C)n(C)c4ccc(OC)cc34)CC2)cc1 | 89.2 |  |
| Cc1ccc(N=Nc2ccc(N)cc2C)c(S(N)(=O)=O)c1 | 99.2 |  |
| O=C1CNC(=O)/C1=C/c1ccc(Br)cc1 | 89.6 |  |
| O=C(COC(=O)c1ccc(O)cc1O)NNC(=O)c1cccs1 | 99.2 |  |
| CC[n+]1ccc(C)c2cc(P(=O)(c3ccccc3)c3ccccc3)ccc21 | 83.4 |  |
| Cc1ccc(S(=O)(=O)n2ccc(=O)[nH]2)cc1 | 96.9 |  |
| O=C(CCS(=O)(=O)c1ccc(Br)cc1)NC1CCCC1 | 94.3 |  |
| Cc1cc(NS(=O)(=O)c2cc(Cl)sc2Cl)no1 | 94.2 |  |
| Cc1cc(O)cc(O)c1C(=O)Cc1cnn(-c2ccccc2)c1 | 89.1 |  |
| CCC1=C2CC[C@H]3C(=O)NC(=O)[C@H]3[C@H]2[C@@]2(Cc3ccccc3)C(=NCC(=O)OC)OC(=O)N2C1=O | 93.3 |  |
| CCN(CC)S(=O)(=O)c1cccc(NN=c2c(=O)c3ccccc3c2=O)c1 | 96.9 |  |
| CCc1ccc2c(c1)cc(C)c1nnc(SCC(=O)Nc3cc(OC)c(OC)cc3C(=O)O)n12 | 98.7 |  |
| COC/C=C/C1=CC2=CC(=O)C(C)(OC(=O)c3cnc4ccccc4n3)C(=O)C2=CN1c1ccccc1 (stereo not given) | 98.3 |  |
| Nc1ccc2c(O)cc(S(=O)(=O)O)cc2c1 | 92.7 |  |
| CCOC(=O)C1CCN(c2ncnc3cc(OC)c(OC)cc23)CC1 | 89.9 |  |
| O=C(O)C1OC(Oc2c(-c3ccc(O)c(O)c3)oc3cc(O)cc(O)c3c2=O)C(O)C(O)C1O (stereo not given) | 109 |  |
| COC(=O)C1=C(O)/C(=C\c2ccc(CNC(=O)C(=O)Nc3ccc(C)cc3)o2)N=C1C | 96.6 |  |
| CC(Sc1nnc(C2CC2)n1C)C(=O)Nc1ccc(N2CCOCC2)cc1 (stereo not given) | 87.6 |  |
| CC1=C(C#N)C(=O)N(C2CCS(=O)(=O)C2)C(=O)/C1=C\c1ccco1 (stereo not given) | 109 |  |
| O=C1c2ccccc2C(=O)N1/N=C/c1ccc(O)c(O)c1O | 99.6 |  |
| Nc1ccc(Nc2ccccc2)c(S(=O)(=O)O)c1 | 93.4 |  |
| Cc1ccc(NC(=O)COc2ccc(/C=N/NC(=O)CSCc3ccccc3)cc2)cc1 | 106 |  |

| Compound | viability [%] | outcome |
| --- | --- | --- |
| CCCCC1=CC2=CC(=O)C(C)(OC(=O)c3cnc4ccccc4n3)C(=O)C2=CO1 (stereo not given) | 116 |  |
| c1cnc(N2CCN(c3cnccn3)CC2)nc1 | 103 |  |
| COc1ccc(CN2CCNC(=O)C2CC(=O)NC2CCCC2)cc1OC (stereo not given) | 107 |  |
| CCN(CC)S(=O)(=O)c1ccc(C(=O)NCc2n[nH]c(=S)n2-c2ccccc2OC)cc1 | 92.7 |  |
| Cc1ccc2c(c1)NC(=O)c1cc([N+](=O)[O-])ccc1O2 | 100 |  |
| NS(=O)(=O)c1ccc(NC(=O)COC(=O)CC2Sc3ccccc3NC2=O)cc1 (stereo not given) | 102 |  |
| CCOC(=O)c1ccc(NS(=O)(=O)c2ccc3oc(=O)[nH]c3c2)cc1 | 108 |  |
| COC(=O)c1ccc(C(=O)OC)c(NC(=O)Cc2cccs2)c1 | 93.8 |  |
| CC[C@H](C)[C@H](NC(N)=O)C(=O)NCCc1ccc(OC)cc1 | 93.2 |  |
| COc1ccc(CCNC(=O)/C=C/c2ccco2)cc1 | 102 |  |
| Nc1ccc(Oc2ncccn2)cc1 | 87.9 |  |
| CCOC(=O)c1[nH]nc(-c2c(O)cc(C)cc2O)c1-c1csc(C)n1 | 93.2 |  |
| CC(C)OCCCNC(=O)c1cccs1 | 110 |  |
| O=C(Nc1ccccc1)c1ccc(S(=O)(=O)N(CCO)CCO)cc1 | 111 |  |
| CC(C)CN1C(=O)c2ccc(C(=O)Nc3ccc(O)cc3C(=O)O)cc2C1=O | 86.5 |  |
| CS(=O)(=O)c1ccc(Cl)c(NC(=O)COC(=O)COc2ccc3c(c2)CCC3)c1 | 106 |  |
| CCOc1ccc(NC(=O)CCS(=O)(=O)c2ccc(Br)cc2)cc1 | 98 |  |
| Cc1ccsc1C=Nc1ccc(O)cc1 | 96 |  |
| Cc1nccn1CC(=O)N/N=C/c1ccc(O)c(O)c1 | 97.3 |  |
| Oc1ccc(N=Cc2sc3ccccc3c2Cl)cc1 | 85.9 |  |
| NC(=S)N=Nc1c(O)cc(O)c2[nH]c(=O)ccc12 | 101 |  |
| Cc1n[nH]c(=S)n(NC(=O)/C=C/C(=O)Nn2c(=S)[nH]nc(C)c2=O)c1=O | 84.8 |  |
| CCN(CC)C(=O)NCc1c(C)cc(C)cc1C | 92.4 |  |

| Compound | viability [%] | outcome |
| --- | --- | --- |
| CCOC(=O)C(=O)Cc1cccnn1 | 114 |  |
| CC(=O)c1ccc(S(=O)(=O)Nc2cccc(-n3cnnn3)c2)cc1 | 89.7 |  |
| CC1CCC(NC(=O)CCS(=O)(=O)c2ccc3c(c2)CCN3C(=O)C2CC2)CC1 (stereo not given) | 86.4 |  |
| CCc1ccc(-c2nc(SCC(=O)c3c(N)n(C4CC4)c(=O)[nH]c3=O)n[nH]2)cc1 | 105 |  |
| COCCn1c(SCC(=O)N2CCC(C)CC2)nc2c([nH]c3ccccc32)c1=O | 93.1 |  |
| O=C(c1ccc2nc(-c3ccco3)c(-c3ccco3)nc2c1)N1CCN(c2ncccn2)CC1 |  | inactive |
| N#Cc1ccccc1S(=O)(=O)N1CCN(C(=O)CN2CCCC2c2cccs2)CC1 (stereo not given) | 105 |  |
| Cc1ccccc1OCC(=O)OCC(=O)c1ccc(OC(=O)c2ccccc2)cc1 | 96.2 |  |
| COc1ccccc1OCC(=O)NCC1CCCN(Cc2cnn(C(C)C)c2)C1 (stereo not given) | 110 |  |
| Cc1cc(C(=O)NNC(=O)CCC2CCCCC2)c(C)o1 | 87.2 |  |
| CCOc1ccc(N(CC(=O)NCCC2=CCCCC2)S(=O)(=O)c2ccccc2)cc1 | 95 |  |
| CC(Oc1cccc2cccnc12)C(=O)N/N=C/c1ccc2c(c1)OCO2 (stereo not given) | 97.9 |  |
| O=C(c1cc(COc2cccc3cccnc23)on1)N1CCC[C@H]1CO | 98.2 |  |
| CC(=O)Nc1ccc(NC(=O)CN(c2cccc(C(C)=O)c2)S(C)(=O)=O)cc1 | 102 |  |
| COc1ccc(-n2c(Cc3cccn3C)nnc2SCC(=O)Nc2ccccc2)cc1 | 103 |  |
| Cn1c(N)c(C(=O)CCl)c(=O)n(Cc2ccccc2)c1=O | 92 |  |
| CCOC(=O)c1cc2c(n(-c3ccccc3)c1=O)CC(C)(C)CC2=O | 102 |  |
| O=C(O)c1cc(-c2ccccc2)on1 | 100 |  |
| CN1CCN(C(CNC(=O)c2ccc(Br)o2)c2ccc(F)cc2)CC1 (stereo not given) | 96.6 |  |
| CC(NC(=O)CSc1nnc2n1CCCCC2)c1ccccc1Cl (stereo not given) | 104 |  |
| COc1cc(CN2CCNC(=O)C2CC(=O)N(Cc2nccn2C)C(C)C)cc(OC)c1 (stereo not given) | 100 |  |
